For some assays here: Results with a measured potency or affinity are listed apart.
Experiments:
Parameters in all cases: scale not given: direction of the effect not stated beside the values
[1] = biological target: Protein translocase subunit SecA (Escherichia coli (strain K12)) (UniProt P10408); assay: Assay to Identify E. coli SecA ATPase Inhibitors; format: functional; settings: 30 µM
[2] = biological target: T1, Ubiquitin-activating enzyme e1, putative (Leishmania donovani (strain BPK282A1)) (UniProt E9BSI1); assay: Leishmania donovani Ubiquitin Activating Enzyme (LdE1); format: functional; settings: 30 µM
T1 sequence (whole entry): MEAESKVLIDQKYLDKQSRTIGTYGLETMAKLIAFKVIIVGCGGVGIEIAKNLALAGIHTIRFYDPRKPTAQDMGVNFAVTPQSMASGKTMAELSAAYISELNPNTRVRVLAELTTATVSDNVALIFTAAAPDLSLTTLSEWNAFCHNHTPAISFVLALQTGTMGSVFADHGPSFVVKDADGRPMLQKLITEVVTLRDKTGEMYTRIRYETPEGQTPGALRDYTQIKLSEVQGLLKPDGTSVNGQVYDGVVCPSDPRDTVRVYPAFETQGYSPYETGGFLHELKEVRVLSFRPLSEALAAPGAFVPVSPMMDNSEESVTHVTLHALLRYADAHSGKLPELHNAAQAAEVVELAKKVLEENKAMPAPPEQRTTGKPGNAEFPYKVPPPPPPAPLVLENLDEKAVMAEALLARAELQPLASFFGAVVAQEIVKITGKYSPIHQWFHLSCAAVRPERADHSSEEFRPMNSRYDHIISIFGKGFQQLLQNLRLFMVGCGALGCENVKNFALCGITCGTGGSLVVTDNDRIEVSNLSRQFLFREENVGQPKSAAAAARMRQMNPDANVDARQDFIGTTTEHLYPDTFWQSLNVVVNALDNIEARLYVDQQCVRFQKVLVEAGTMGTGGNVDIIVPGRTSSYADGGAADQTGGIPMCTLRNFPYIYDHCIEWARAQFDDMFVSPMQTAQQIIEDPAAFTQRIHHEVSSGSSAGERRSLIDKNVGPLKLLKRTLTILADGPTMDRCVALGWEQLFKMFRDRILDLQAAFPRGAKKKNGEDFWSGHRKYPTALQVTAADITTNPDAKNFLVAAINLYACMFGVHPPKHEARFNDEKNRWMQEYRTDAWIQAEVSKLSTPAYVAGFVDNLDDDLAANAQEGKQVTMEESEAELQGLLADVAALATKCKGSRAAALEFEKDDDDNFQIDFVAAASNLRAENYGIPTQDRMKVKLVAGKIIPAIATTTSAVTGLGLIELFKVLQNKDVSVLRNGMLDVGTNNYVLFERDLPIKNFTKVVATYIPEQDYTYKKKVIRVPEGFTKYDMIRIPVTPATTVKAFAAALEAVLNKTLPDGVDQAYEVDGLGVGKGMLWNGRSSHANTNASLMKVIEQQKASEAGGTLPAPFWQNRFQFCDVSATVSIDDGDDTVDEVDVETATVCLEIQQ

[3] = biological target: AMP-activated protein kinase, AMPK (Homo sapiens) (UniProt P54646+O43741+P54619+Q9UGJ0+Q9Y478+Q13131+Q9UGI9); assay: AMP-dependent Kinase enzyme assay. An in vitro enzyme assay that detects ADP turnover that is directly proportional to AMPK activity. This uses naive AMPK that is activated during the assay with MK-8722; format: functional; settings: 30 µM
[4] = biological target: Sialic acid-binding Ig-like lectin 9 (Homo sapiens) (UniProt Q9Y336); assay: Hs-Siglec9 ALPHAscreen SOP 20170721; settings: 10 µM
Trypanosoma cruzi = assay: Trypanosoma cruzi phosphomannomutase and mannose-1-phosphate guanylyltransferase assay; format: functional; settings: 10 µM
[5] = biological target: T2, Arginase-2, mitochondrial (Homo sapiens) (UniProt P78540); assay: in vitro enzyme assay to detect the production of urea directly proportional to the activity of Arginase II; format: functional; settings: 33.3 µM; further: in the data most compounds retested in dose-response had high values
T2 sequence (whole entry): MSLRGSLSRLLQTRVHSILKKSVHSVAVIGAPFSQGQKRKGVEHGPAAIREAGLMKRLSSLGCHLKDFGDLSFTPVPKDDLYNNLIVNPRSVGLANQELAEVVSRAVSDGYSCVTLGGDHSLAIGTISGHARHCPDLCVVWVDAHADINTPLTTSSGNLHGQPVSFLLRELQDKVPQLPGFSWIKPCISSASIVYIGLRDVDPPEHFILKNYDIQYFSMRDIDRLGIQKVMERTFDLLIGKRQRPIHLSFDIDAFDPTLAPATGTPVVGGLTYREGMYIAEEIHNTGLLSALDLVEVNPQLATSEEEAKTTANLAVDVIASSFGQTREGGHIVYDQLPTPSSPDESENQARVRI

[6] = biological target: T3, Proteasome subunit beta (Trypanosoma cruzi) (UniProt O96673); assay: Trypanosoma cruzi proteasome chymotrypsin-like activity (TcProtChymo) assay.; further: in the data most compounds retested in dose-response had high values; format: functional; settings: 9.37 µM
T3 sequence (whole entry): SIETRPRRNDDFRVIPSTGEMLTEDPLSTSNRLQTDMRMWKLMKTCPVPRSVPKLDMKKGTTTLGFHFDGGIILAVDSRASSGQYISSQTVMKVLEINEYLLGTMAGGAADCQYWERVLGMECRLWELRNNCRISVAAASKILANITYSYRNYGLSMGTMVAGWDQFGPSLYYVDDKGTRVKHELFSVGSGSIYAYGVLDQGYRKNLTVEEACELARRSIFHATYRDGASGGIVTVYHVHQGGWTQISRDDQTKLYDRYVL

Homo sapiens = organism: Homo sapiens; assay: To identify inhibition of the IFN signalling (Jak-Stat) pathway via expression of an eGFP reporter gene under the control of an IFN-stimulated response element (ISRE) containing MxA promoter.; format: functional; settings: 30 µM
[7] = biological target: T4, Tyrosyl-tRNA synthetase, putative (Trypanosoma cruzi (strain CL Brener)) (UniProt Q4DSP6); assay: Trypanosoma cruzi tyrosyl tRNA synthetase (TcYRS) _High Tyrosine SOP; format: functional; settings: 30 µM; further: in the data most compounds retested in dose-response had high values
T4 sequence (whole entry): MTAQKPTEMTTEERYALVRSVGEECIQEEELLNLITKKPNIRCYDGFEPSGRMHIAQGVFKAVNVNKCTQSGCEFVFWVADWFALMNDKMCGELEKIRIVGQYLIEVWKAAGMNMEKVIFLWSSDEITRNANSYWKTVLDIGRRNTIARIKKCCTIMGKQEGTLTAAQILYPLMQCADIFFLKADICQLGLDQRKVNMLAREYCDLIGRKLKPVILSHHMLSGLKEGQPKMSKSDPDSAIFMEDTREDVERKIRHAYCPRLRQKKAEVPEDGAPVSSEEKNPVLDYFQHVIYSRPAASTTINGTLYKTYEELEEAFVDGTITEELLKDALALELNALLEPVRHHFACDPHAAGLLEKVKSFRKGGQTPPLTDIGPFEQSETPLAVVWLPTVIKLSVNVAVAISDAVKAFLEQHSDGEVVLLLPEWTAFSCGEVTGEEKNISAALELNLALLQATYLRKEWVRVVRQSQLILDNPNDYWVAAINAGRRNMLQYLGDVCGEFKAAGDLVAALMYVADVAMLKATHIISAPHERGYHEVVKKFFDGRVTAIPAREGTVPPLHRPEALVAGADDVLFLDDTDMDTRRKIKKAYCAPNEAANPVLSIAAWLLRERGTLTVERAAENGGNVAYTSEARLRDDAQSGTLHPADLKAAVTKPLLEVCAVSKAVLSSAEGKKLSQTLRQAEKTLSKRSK

[8] = biological target: T4, Tyrosyl-tRNA synthetase, putative (Trypanosoma cruzi (strain CL Brener)); assay: Trypanosoma cruzi tyrosyl tRNA synthetase (TcYRS) SOP; format: functional; settings: 30 µM
[9] = biological target: Chromo domain-containing protein 1 (Saccharomyces cerevisiae (strain ATCC 204508 / S288c) (Baker's yeast)) (UniProt P32657); assay: ScCHD-1 Enzyme Inhibition Assay; format: functional; settings: 30 µM; further: in the data most compounds retested in dose-response had high values
Chain of Chromo domain-containing protein 1 (Saccharomyces cerevisiae (strain ATCC 204508 / S288c) (Baker's yeast)) (P32657 whole entry, the tested form may be a part): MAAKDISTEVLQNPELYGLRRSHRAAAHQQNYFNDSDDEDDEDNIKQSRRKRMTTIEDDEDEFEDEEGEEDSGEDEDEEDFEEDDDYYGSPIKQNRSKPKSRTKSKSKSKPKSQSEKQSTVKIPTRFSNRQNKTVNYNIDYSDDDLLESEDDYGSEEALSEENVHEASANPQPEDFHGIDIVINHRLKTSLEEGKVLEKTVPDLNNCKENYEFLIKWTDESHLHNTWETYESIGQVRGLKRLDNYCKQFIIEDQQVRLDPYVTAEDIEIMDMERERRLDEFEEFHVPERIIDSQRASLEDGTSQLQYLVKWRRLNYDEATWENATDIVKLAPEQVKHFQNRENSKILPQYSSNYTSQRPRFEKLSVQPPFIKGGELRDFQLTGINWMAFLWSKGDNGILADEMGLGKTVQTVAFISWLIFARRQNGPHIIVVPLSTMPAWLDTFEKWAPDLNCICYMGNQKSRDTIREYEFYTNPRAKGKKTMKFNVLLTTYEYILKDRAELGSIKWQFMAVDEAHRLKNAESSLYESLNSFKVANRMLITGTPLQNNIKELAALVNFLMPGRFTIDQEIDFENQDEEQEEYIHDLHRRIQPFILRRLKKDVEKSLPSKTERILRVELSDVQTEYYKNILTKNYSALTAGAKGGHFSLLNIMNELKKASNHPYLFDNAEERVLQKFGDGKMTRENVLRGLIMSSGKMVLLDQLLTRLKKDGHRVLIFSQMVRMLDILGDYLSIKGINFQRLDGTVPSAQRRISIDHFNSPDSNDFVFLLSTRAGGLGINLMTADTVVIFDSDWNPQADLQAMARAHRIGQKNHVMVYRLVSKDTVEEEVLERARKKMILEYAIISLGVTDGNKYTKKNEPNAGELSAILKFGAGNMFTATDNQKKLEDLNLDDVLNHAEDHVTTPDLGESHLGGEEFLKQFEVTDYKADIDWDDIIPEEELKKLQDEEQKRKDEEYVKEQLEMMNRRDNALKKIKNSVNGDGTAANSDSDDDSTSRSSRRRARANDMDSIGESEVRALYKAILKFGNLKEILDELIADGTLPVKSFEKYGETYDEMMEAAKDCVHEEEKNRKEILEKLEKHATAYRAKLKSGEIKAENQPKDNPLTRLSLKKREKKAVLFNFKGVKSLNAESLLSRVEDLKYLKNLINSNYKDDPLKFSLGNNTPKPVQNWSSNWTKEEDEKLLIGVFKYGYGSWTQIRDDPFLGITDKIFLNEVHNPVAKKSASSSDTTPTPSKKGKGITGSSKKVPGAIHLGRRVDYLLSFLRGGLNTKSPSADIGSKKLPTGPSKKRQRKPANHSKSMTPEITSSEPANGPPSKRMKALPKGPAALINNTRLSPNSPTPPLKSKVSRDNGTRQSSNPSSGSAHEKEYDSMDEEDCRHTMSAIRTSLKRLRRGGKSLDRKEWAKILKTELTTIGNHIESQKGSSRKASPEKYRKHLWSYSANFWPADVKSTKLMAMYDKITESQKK

Chain of Protein translocase subunit SecA (Escherichia coli (strain K12)) (P10408 whole entry): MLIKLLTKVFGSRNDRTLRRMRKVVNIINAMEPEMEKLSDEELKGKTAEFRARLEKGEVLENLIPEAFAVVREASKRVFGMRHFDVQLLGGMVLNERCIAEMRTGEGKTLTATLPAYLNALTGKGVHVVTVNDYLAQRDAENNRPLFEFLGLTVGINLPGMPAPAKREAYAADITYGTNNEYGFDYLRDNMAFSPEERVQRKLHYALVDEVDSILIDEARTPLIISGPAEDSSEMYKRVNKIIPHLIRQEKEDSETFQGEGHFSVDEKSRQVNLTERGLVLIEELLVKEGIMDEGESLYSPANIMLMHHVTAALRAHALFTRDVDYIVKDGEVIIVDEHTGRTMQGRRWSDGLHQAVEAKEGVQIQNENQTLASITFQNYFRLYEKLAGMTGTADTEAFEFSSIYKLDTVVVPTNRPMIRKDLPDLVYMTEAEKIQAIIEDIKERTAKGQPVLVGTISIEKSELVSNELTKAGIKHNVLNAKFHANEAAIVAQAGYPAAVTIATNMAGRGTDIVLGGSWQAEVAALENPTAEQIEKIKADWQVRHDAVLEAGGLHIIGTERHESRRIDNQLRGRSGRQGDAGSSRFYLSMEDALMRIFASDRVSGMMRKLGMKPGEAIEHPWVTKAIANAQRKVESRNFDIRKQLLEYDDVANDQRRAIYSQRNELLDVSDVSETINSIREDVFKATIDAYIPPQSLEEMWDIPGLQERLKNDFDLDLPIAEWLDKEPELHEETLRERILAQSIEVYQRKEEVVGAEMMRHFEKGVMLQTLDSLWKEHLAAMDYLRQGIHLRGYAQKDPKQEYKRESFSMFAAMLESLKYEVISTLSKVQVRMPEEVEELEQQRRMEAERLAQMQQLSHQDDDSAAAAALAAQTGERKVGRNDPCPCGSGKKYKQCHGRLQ
Chain of Sialic acid-binding Ig-like lectin 9 (Homo sapiens) (Q9Y336 whole entry): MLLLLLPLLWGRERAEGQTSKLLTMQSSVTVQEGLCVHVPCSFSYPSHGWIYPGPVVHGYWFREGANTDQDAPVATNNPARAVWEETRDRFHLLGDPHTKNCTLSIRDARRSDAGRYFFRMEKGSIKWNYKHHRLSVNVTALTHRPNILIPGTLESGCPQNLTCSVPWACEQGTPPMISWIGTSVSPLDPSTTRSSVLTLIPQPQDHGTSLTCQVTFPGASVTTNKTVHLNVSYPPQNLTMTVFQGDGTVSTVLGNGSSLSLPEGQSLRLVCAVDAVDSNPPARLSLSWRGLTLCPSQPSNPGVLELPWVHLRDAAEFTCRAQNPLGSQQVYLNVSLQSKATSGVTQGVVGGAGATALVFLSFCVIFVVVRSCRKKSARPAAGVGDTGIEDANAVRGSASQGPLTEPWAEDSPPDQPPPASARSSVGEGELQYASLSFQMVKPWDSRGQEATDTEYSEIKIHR

| SMILES | Percent Effect [1] [%] | Percent Effect [2] [%] | Percent Effect [3] [%] | Percent Effect [4] [%] | Percent Effect (Trypanosoma cruzi) [%] | Percent Effect [5] [%] | Percent Effect [6] [%] | Percent Effect (Homo sapiens) [%] | Percent Effect [7] [%] | Percent Effect [8] [%] | Percent Effect [9] [%] |
| --- | --- | --- | --- | --- | --- | --- | --- | --- | --- | --- | --- |
| CC(O)CN1CCN(C(=O)CN(C)c2ccc(Cl)cn2)CC1 (centres undefined) | -0.0278 | -2.7 | -4.09 | 7.01 | -1.93 | -2.38 | 14.8 | 14.1 | 4.76 | 7.32 | -3.67 |
| CO[C@@H]1CC[C@H]2[C@H]1OCCN2C(=O)COc1ccc(F)cc1 | 0.9 | -2.7 | 12.4 | 0.225 | -4.01 | 3.5 | 15.3 | 3.76 | 4.32 | -2.56 | 0.177 |
| O=C(COc1coc(CN2CCCCC2)cc1=O)Nc1ccc(Cl)cc1 | -3.05 | 1.33 | 4.41 | 7 | -0.982 | -7.92 | 6.1 | -11.6 | 6.35 | 10.3 | 0.832 |
| COc1ccc(CN2C[C@H]3CN(c4ccsc4)C(=O)[C@H]3C2)cc1 | -1.53 | 0 | 6.82 | -0.914 | -3.23 | 0.955 | 19 | 14.6 | 2.16 | 10.3 | -1.59 |

Reference: ChEMBL document CHEMBL3988442, “University of Dundee, Small-Polar-MMV Screening Library” (2021)
